# Results published in PubChem BioAssay (NCATS).
# Records with an inconclusive call do not appear. Calls of active or inactive are those of the source. Unless noted, calls follow the shape of the dose curve; as a rule, active = well fitted curve in the direction sought with a large enough effect; inconclusive = small, poorly fitted or top-dose-only effect, or another doubt; inactive = no such curve, though single readings can be large; an effect the other way counts as inactive or inconclusive.
# Legend:
# [1] = P-glycoprotein substrates identified in KB-8-5-11 adenocarcinoma cell line, qHTS therapeutic library screen (AID 1346987); also: nearly all actives have a fitted effect of over 65% in size; also: potency is read from the fitted curve at half-maximal effect
# Summary of the method: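 Luminescence from CellTiter-Glo, read 5 min after addition, quantified survival of KB-8-5-11 (P-gp-overexpressing) cells exposed to compounds for 72 h. AC50 was derived from concentration-response curves.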
# [2] = target: Cytochrome P450 2C9 (Homo sapiens) (UniProt P11712); test: Cytochrome P450 family 2 subfamily C member 9 (CYP2C9) small molecule antagonists: luciferase biochemical (cell-free) qHTS assay (AID 1645842; active = well fitted curve in the direction sought with a large enough effect in the repeat runs; an effect the other way counts as inactive or inconclusive; also: potency is read from the fitted curve at half-maximal effect; nearly all actives have a fitted effect of over 55% in size)
# Cytochrome P450 2C9 (Homo sapiens), sequence (P11712 whole entry, looked up): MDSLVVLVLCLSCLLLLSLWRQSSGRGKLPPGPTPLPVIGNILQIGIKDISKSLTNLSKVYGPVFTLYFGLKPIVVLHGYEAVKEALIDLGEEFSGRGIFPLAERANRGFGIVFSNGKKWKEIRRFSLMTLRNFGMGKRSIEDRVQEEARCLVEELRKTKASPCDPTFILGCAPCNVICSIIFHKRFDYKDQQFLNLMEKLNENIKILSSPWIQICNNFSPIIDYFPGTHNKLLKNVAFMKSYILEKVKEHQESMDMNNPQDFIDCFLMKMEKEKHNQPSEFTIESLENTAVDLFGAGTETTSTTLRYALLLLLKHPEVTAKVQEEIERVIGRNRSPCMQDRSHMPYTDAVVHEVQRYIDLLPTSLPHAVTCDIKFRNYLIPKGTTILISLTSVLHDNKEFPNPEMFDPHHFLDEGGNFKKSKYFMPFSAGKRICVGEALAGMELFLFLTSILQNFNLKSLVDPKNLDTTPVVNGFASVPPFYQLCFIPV
# Summary of the method: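 P450-Glo CYP2C9 system: proluciferin substrate with enzyme in mix containing 0.4% BSA, 10 min at room temperature, then NADPH regeneration solution added and incubated 1 h at 37C. Detection reagent stopped reaction; luminescence read after 20 min as RLU.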
# [3] = target: Catechol O-methyltransferase (Homo sapiens) (UniProt P21964); test: Confirmatory Screen for Target Class Profiling of Small Molecule Inhibitors of Methyltransferases (AID 1745852; calls by dose curve; also: potency is read from the fitted curve at half-maximal effect; as to activity change, negative = inhibition: % is scaled to controls: 0 for no effect and ±100 for the full control effect); details: MTase-Glo luminescence, SAH detection, recombinant enzyme; measured here: COMT max response; stronger effect = lower value
# Catechol O-methyltransferase (Homo sapiens), sequence (P21964 whole entry, looked up): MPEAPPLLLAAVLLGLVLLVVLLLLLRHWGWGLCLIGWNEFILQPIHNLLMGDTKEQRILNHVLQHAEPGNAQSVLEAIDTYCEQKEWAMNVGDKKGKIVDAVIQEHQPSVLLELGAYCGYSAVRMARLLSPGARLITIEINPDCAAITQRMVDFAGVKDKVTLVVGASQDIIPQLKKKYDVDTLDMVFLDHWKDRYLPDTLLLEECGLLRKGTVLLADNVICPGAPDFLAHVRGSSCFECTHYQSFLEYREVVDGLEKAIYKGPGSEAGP
# [4] = target: Guanidinoacetate N-methyltransferase (Homo sapiens) (UniProt Q14353); test: as above; details: activity change, negative = inhibition: at 57.3 µM (top of the series) unless noted
# [5] = target: Nicotinamide N-methyltransferase (Homo sapiens) (UniProt P40261); test: as above; details: MTase-Glo luminescence, SAH detection, recombinant enzyme; measured here: NNMT max response; stronger effect = lower value
# Nicotinamide N-methyltransferase (Homo sapiens), sequence (P40261 whole entry, looked up): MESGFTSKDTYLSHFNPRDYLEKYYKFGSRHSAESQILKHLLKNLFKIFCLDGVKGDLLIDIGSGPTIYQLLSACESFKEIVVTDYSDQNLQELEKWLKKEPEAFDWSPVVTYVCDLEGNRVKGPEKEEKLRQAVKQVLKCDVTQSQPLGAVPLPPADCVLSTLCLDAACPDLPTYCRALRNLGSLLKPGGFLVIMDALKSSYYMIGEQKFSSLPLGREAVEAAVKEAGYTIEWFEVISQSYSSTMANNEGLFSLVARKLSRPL
# [6] = target: Phenylethanolamine N-methyltransferase (Homo sapiens) (UniProt P11086); test: as above; details: MTase-Glo luminescence, SAH detection, recombinant enzyme; measured here: PNMT max response; stronger effect = lower value
# Phenylethanolamine N-methyltransferase (Homo sapiens), sequence (P11086 whole entry, looked up): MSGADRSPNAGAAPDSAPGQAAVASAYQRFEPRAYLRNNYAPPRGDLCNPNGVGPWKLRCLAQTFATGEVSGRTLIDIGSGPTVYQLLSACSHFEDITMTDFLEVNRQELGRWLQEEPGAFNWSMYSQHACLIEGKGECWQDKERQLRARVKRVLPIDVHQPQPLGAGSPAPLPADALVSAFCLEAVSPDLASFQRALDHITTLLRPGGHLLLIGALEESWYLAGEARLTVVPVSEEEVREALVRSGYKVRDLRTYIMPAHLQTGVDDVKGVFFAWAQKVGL
# HaCat = test: Cytotoxic Profiling of Annotated Libraries Using Quantitative High-Throughput Screening (AID 1296008); details: Five cell lines viability, CellTiter-Glo ATP luminescence, 48-72 h; max response: stronger effect = lower value; also: nearly all actives have a fitted effect of over 60% in size; as to max response: % is scaled to controls: 0 for no effect and ±100 for the full control effect
# Summary of the method: (§1)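 Compounds were pin-transferred onto cells and incubated 48 or 72 hr at 37 degree Celsius, 95% humidity. CellTiter-Glo was added, plates sat 10 min at room temperature, then ATP-coupled luminescence was imaged as the viability read-out.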
# CAOV3 = test: Primary qHTS to identify gynecologic anti-cancer compounds using libraries of approved drugs and bioactive compounds (AID 1345084); details: Gynecologic cancer cell panel viability, ATPlite luminescence, 48 h; series mostly up to 57.5 µM; also: nearly all actives have a fitted effect of over 55% in size; also: potency is read from the fitted curve at half-maximal effect
# Summary of the method: (§2)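 Cells, 1,000 per well, were allowed to settle for 16 h at 37 C before compound addition. Five concentrations were tested for 48 h, and viability was read by ATPlite luminescence after 15 min at room temperature.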
# SKOV3 = test: as above; details: Gynecologic cancer cell panel viability, ATPlite luminescence, 48 h; series mostly up to 57.5 µM
# Summary of the method: as §2
# [7] = Primary redox qHTS assay for identification of artifact compounds. (AID 1845223);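 also: 0% = DMSO and 100% = reference compound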
# Summary of the method: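 Redox-cycling detection via DTT (250 uM final) oxidation coupled to Amplex Red (25 uM)/HRP (250 mU/mL) in HBSS. 15 min preincubation plus 30 min after DTT, room temperature. Ex/Em 525/598 nm; 4-parameter Hill fit against DMSO and 10 uM DA3003.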
# [8] = qHTS to identify inhibitors of the type 1 interferon - major histocompatibility complex class I in skeletal muscle: primary screen against the NCATS Mechanism Interrogation Plate v5.0 (MIPE) Libary (AID 1347411);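 also: plate controls were vehicle for no effect and reference inhibitor for full effect; nearly all actives have a fitted effect of over 65% in size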
# Summary of the method: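 Seed engineered human myoblasts (HLA-B HiBit) in medium without dexamethasone containing 4 ng/ml IFN-beta; after 1 hr add compound titrations (top 46 uM final). Incubate 24 hrs at 37 C, lyse 10 min with HiBiT reagent, read luminescence.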
# [9] = qHTS drug screen for cell cycle checkpoint inhibitors in PARPi-resistant BRCA-mutant ovarian cancer cell lines. (AID 1963452; calls by dose curve); details: PEO1/OlaR viability, CellTiter-Glo luminescence, 96 h, stronger effect = lower value
# Summary of the method: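 PEO1, PEO4 and PEO1/OlaR ovarian cancer cells, 600 per well, exposed 96 h at 37C to a dilution series. Viability read by CellTiter-Glo luminescence, normalized to DMSO and empty wells; activity summarized as Z-AUC.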
# CRL-7250 = normal cell line; test: Cytotoxic Profiling of Annotated Libraries Using Quantitative High-Throughput Screening (AID 1296008); details: Five cell lines viability, CellTiter-Glo ATP luminescence, 48-72 h; max response: stronger effect = lower value; also: nearly all actives have a fitted effect of over 60% in size; as to max response: % is scaled to controls: 0 for no effect and ±100 for the full control effect
# Summary of the method: as §1
# [10] = target: Cytochrome P450 2D6 (Homo sapiens) (UniProt P10635); test: Cytochrome P450 family 2 subfamily D member 6 (CYP2D6) small molecule antagonists: luciferase biochemical (cell-free) qHTS assay (AID 1645840; active = well fitted curve in the direction sought with a large enough effect in the repeat runs; an effect the other way counts as inactive or inconclusive; also: potency is read from the fitted curve at half-maximal effect; nearly all actives have a fitted effect of over 55% in size)
# Cytochrome P450 2D6 (Homo sapiens), sequence (P10635 whole entry, looked up): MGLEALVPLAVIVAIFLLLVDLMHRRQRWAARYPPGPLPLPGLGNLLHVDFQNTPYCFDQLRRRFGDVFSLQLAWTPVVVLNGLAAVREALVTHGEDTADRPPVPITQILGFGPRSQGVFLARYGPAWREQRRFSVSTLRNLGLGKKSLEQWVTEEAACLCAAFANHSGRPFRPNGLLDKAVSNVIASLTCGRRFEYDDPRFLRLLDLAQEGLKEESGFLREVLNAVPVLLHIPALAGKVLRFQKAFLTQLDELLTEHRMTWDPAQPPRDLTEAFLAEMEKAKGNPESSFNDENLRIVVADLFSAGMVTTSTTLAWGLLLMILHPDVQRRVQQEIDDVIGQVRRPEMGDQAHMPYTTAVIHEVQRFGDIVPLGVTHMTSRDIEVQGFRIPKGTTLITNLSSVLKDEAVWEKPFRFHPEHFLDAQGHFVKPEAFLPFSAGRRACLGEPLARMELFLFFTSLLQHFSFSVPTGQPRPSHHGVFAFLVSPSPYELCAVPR
# Summary of the method: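 P450-Glo CYP2D6 system: proluciferin substrate converted by enzyme to luciferin, read by luminescence proportional to activity. Enzyme-substrate mix with compound 10 min at room temperature, then NADPH regeneration 1 h before detection reagent.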
compound,measurement,setting,value
O=[N+]([O-])c1ccc(-[n+]2nc(-c3ccccc3)nn2-c2ccc(I)cc2)cc1,Potency,[1],18.4 µM (active)
same,Potency,[2],19 µM (active)
same,activity,[3],-47.4%
same,Potency,[4],21.5 µM (active)
same,activity,[5],-39.3%
same,activity,[6],-49.2%
same,max response,HaCat,-29.5% (inactive)
same,Potency,CAOV3,11.2 µM (active)
same,Potency,SKOV3,inactive
N#Cc1c[nH]c2c(C(=O)N3CCN(CCc4ccc(F)cc4)CC3)cccc12,Potency,[2],13.5 µM (active)
same,Potency,[7],inactive
same,max response,HaCat,-7.89% (inactive)
same,Potency,CAOV3,inactive
O=C(NNc1ccccc1)c1ccncc1,Potency,[1],inactive
same,Potency,[8],inactive
same,Potency,[7],inactive
same,Z-AUC,[9],1.21 (inactive)
same,Z-AUC,[9]; measured here: PEO1 parental Z-AUC,0.257
same,Z-AUC,[9]; measured here: PEO4 Z-AUC,0.154
same,max response,HaCat,-7.12% (inactive)
same,Potency,CAOV3,inactive
COc1cc(O)c(C(=O)CCc2ccc(O)cc2)c(O[C@@H]2O[C@H](CO)[C@@H](O)[C@H](O)[C@H]2O)c1,Potency,[1],inactive
same,activity,[3],-69.8%
same,"activity change, negative = inhibition",[4],-2.33% [at 29.8 µM]
same,activity,[5],0.372%
same,activity,[6],0.533%
same,outcome,HaCat,inactive
same,Potency,CAOV3,inactive
CCC[C@@H](NC(=O)N1C(=O)C(CC)(CC)[C@@H]1Oc1ccc(C(=O)N2CCN(C)CC2)cc1)c1ccc2c(c1)OCO2,Potency,[1],20.6 µM (active)
same,Potency,[2],3.38 µM (active)
same,Potency,[7],inactive
same,outcome,HaCat,inactive
same,Potency,SKOV3,inactive
C/C=C(/COC(=O)/C(C)=C/C)C(=O)OC/C=C/c1ccc(OC)cc1,Potency,[7],inactive
same,max response,CRL-7250,-7.59% (inactive)
same,outcome,HaCat,inactive
same,Potency,CAOV3,inactive
same,Potency,SKOV3,inactive
C=C(C)[C@@H]1CC[C@]2(C(=O)O)CC[C@]3(C)C(CCC4[C@@]5(C)C[C@@H](O)[C@H](O)C(C)(C)C5CC[C@]43C)C12 (some centres undefined),Potency,[1],inactive
same,Potency,[7],inactive
same,max response,HaCat,-24.1% (inactive)
same,Potency,CAOV3,inactive
CN1CCN(C(=O)c2ccc(Nc3nccc(-c4cccs4)n3)cc2Cl)CC1,Potency,[1],18.4 µM (active)
same,Potency,[10],21.3 µM (active)
same,Potency,[2],0.674 µM (active)
same,activity,[3],-2.55%
same,"activity change, negative = inhibition",[4],0%
same,activity,[5],-31.1%
same,activity,[6],-3.47%
same,max response,HaCat,-21.8% (inactive)
same,Potency,CAOV3,inactive
same,Potency,SKOV3,inactive
Cc1ccccc1C(=O)Nc1ccc(C(=O)N2CCC[C@@H](O)c3cc(Cl)ccc32)c(C)c1,Potency,[2],12 µM (active)
same,max response,CRL-7250,-3.25% (inactive)
same,max response,HaCat,-22.4% (inactive)
same,Potency,CAOV3,inactive
OCC(CO)(CO)NCC(O)Cn1c2ccc(Cl)cc2c2cc(Cl)ccc21 (centres undefined),Potency,[1],inactive
same,max response,HaCat,1.65% (inactive)
same,Potency,CAOV3,inactive
